Test results reported in PubChem BioAssay AID1508619 (National Center for Advancing Translational Sciences (NCATS), 2020).
Records with an inconclusive call do not appear. Entries that show only a call come without a potency. Active and inactive are the calls of the source. Calls follow the shape of the dose curve; as a rule, active = well fitted inhibition curve with a large enough effect; inconclusive = small, poorly fitted or top-dose-only effect; inactive = no such curve, though single readings can be large or run the other way.

Experiment: Counterscreen qHTS for Identification of Calcium Integrin Binding Protein 1 (CIB1) Competitor
Conditions: series mostly up to 114 µM
From the text: Assay Provider: Ulhas P. Naik, PhD
Sidney Kimmel Medical College
Thomas Jefferson University, Philadelphia, PA
Primary function of platelets is to maintain hemostasis. At the site of vascular injury, platelets adhere to adhesive proteins such as collagen and von Willebrand factor. Adherent platelets are activated and generate soluble platelet agonists such as thrombin, ADP and thromboxane A2. Following exposure of circulating platelets to these agonists, results in platelet shape change, granule secretion and activation of platelet integrin alphaIIb-beta3. Ligand binding to activated integrin alphaIIb-beta3 triggers outside-in signaling, leading to platelet aggregation, stabilization of platelet plug, and clot retraction. Upon atherosclerotic plaque rupture also causes platelet plug formation, which underlies a number of cardiovascular diseases such as myocardial infraction and stroke. A number of anti-platelet drugs such as aspirin, clopidogrel, prasugrel, vorapaxar, and eptifibatide are currently available to prevent the thrombotic complications. However, these anti-platelet agents have several limitations including inherent variability in individual responses, developing resistance, and serious bleeding side effects. For these reasons they are not suitable for long-term protection. Based on the experiences with current anti-platelet drugs, it appears that the most useful therapeutic approach is to intersect the secondary responses such as integrin outside-in signaling or recruitment of platelets by TxA2 and secreted ADP. Compounds, which can largely preserve the primary hemostatic function of platelets but inhibit secondary response will be most desired therapeutic agents for treatment of cardiovascular disease.
CIB1 is a calcium integrin binding protein, which specifically interact with the alphaIIb subunit of integrin alphaIIb-beta3. Binding of CIB1 to alphaIIb regulates the outside-in signaling in platelets, which is needed for thrombus stabilization and thrombus growth. […] Therefore, we propose that discovery of a small molecule that can prevent the association of CIB1 and alphaIIb-beta3 will be a potential anti-platelet agent that can block the thrombus formation without undue effect on hemostasis.
To develop fluorescence polarization (FP) assay using fluorescently labeled alphaIIb peptide and CIB1 protein. Using FP assay characterize the binding affinity, competitive inhibition, and acceptable Z factor (0.5 to1) in order to perform the HTS to identify small molecule compound that can prevent CIB1 binding to platelet integrin alphaIIb-beta3. Active compounds were re-acquired and validated using confirmatory and counterscreens (using 100 nM scrambled peptide).
[1] Naik MU, Nigam A, Manrai P, et al. CIB1 deficiency results in impaired thrombosis: the potential role of CIB1 in outside-in signaling through integrin alpha IIb beta 3. J Thromb Haemost. 2009;7(11):1906-1914. doi:10.1111/j.1538-7836.2009.03581.
SEQUENCE No. (1, 2, 3, etc.); […] (e.g., Cells, Incubation, Reagent, etc.); VALUE and DESCRIPTION.
1; Reagent; 3 uL; Protein or buffer (4/3x)
2; Compound; 46 nL; Control inhibitor / compound library
3; Time; 15 min; Room temperature incubation
4; Reagent; 1 uL; Fluorescent labeled peptide (4x)
5; Time; 1000 rpm; Centrifuge
6; Time; 15 min; Room temperature incubation
7; Detection; Ex 480/ Em 540; ViewLux Fluorescence Read
NOTES (numbers refer to sequence above)
1; Protein Mixture: C1B1-GST (final concentrations of 1 uM). Buffer composition: 5 mM HEPES pH 7.4, 125 mM NaCl, 5 mM CaCl2, 0.01% Tween20.
2; Control Inhibitor: unlabeled peptide (final concentration range 17.4 nM to 572 uM). Compound Library final concentration range 18.3 nM to 114 uM.
3; Room temperature incubation.
4; Fluorescent Labeled Peptide: FITC-alphaIIb (final concentration of 100 nM). Sequence of Scrambled peptide: Acetyl-[…]-FITC (purity is 95.37%).
6; Room temperature incubation.
[…]
Potency is read from the fitted curve at half-maximal effect.

| SMILES | Potency |
| --- | --- |
| CCCCCCCCOc1ccccc1C(=O)Nc1ccc(C(=O)OCC[N+](C)(CC)CC)cc1 | inactive |
| C=CCNc1oc(-c2ccc(-c3ccccc3)cc2)nc1C#N | inactive |
| C=C(CC)C(=O)c1ccc(OCC(=O)O)c(Cl)c1Cl | inactive |
| COc1ccc2c(=O)n3nc(Nc4cccc(N5CCN(C)CC5)c4)sc3nc2c1 | inactive |
| CCN(CC)C(=S)SSC(=S)N(CC)CC | inactive |
| O=C1CCCC2=C1C1(CCCOC1)N=C(Nc1nc3ccccc3o1)N2 (stereo not given) | inactive |
| Cn1cc(-c2[nH]c3cc(NC(=O)[C@H](N)C4CCCCC4)cc4c3c2C=NNC4=O)cn1 | 79.4 µM (active) |
| CC(C)(C)c1ccc(SC2=NS(=O)(=O)c3ccccc32)cc1 | inactive |
| O=C1CCC2=C1C1(CCCC1)N=C(Nc1nc3ccccc3o1)N2 | inactive |
| O=C1CCCC2=C1C(c1[nH]ncc1Cl)N=C(Nc1nc3ccccc3o1)N2 (stereo not given) | inactive |
| Cc1ccc(C)n1-c1cccc(C(=O)O)c1 | inactive |
| Cc1ccc(S(=O)(=O)Nc2cc3c(cc2C(=O)Nc2nc(-c4ccccc4)cs2)OCO3)cc1 | inactive |
| O=c1[nH]sc2cc(Cl)ccc12 | inactive |
| N#Cc1ccc(N[S+](=O)([O-])c2ccc(Nc3nc(-c4ccccc4)cs3)cc2)cc1 | 44.7 µM (active) |
| O=C1c2ccccc2C(=O)c2c1ccc(O)c2O | 22.4 µM (active) |
| NS(=O)(=O)c1ccc(Nc2nc(-c3ccccc3)cs2)cc1 | 44.7 µM (active) |
| Nc1ccc(O)c([N+](=O)[O-])c1 | 63.1 µM (active) |
| NC(=O)C1CCN(c2ncc(Br)s2)CC1 | 39.8 µM (active) |
| O=C(O)Cc1ccc(CCNS(=O)(=O)c2ccc(Cl)cc2)cc1 | inactive |
| Cc1cc2nc3ccc(=[N+](C)C)cc-3sc2cc1N | 44.7 µM (active) |

| SMILES | Potency |
| --- | --- |
| COc1cc(C(=O)NS(=O)(=O)c2ccccc2C)ccc1Cc1cn(C)c2ccc(NC(=O)OC3CCCC3)cc12 | inactive |
| NC(=O)c1ccnc2c(O)cccc12 | inactive |
| Cc1ccc(Cl)cc1NC(=O)c1nc[nH]c1C(=O)Nc1nc2ccccc2[nH]1 | inactive |
| Cc1cc(NS(=O)(=O)c2ccc(NC(=O)Cc3ccc(F)c(Cl)c3)cc2)no1 | inactive |
| CSc1cc2c(s1)c1cnn(Cc3cccc(N)c3)c(=O)c1n2C | inactive |
| NC(=O)c1ncn([C@@H]2O[C@H](CO)[C@@H](O)[C@@H]2O)c1O | inactive |
| CN(C)CCN1C(=O)c2cccc3cc(N)cc(c23)C1=O | inactive |
| CCOC(=O)c1nnc(N[S+](=O)([O-])c2ccc(NC(=O)Cc3ccc(Cl)c(Cl)c3)cc2)s1 | inactive |
| C[C@H](Cc1ccc(O)c(O)c1)[C@@H](C)Cc1ccc(O)c(O)c1 | 12.6 µM (active) |
| O=C1CCCC2=C1C(c1ccncc1)N=C(Nc1nc3ccccc3o1)N2 (stereo not given) | inactive |
| Cc1ccc([S+](=O)([O-])Nc2nn3c(=O)c4ccccc4nc3s2)cc1C | inactive |
| CCCCC(CC)CN=C(N)NC(N)=NCCCCCCN=C(N)NC(N)=NCC(CC)CCCC (stereo not given) | inactive |
| O=S(=O)(Nc1nccs1)c1ccc(NCc2cc(Cl)ccc2O)cc1 | inactive |
| O=[N+]([O-])c1ccc(O)c2ncccc12 | inactive |
| COc1ccc(C(=O)Nc2nc(-c3ccccc3)cs2)c(NS(=O)(=O)c2ccc(C)cc2)c1 | inactive |
| CS(=O)(=O)c1ccc(C(=O)OCC(=O)N2CCC(Cc3ccccc3)CC2)cc1[N+](=O)[O-] | inactive |
| Cc1ccc(S(=O)(=O)Nc2cnccc2C(=O)Nc2nc3ccccc3s2)cc1 | inactive |
| O=C(O)C1=NC(C(=O)O)CC(C=CN2c3cc(O)c(OC4OC(CO)C(O)C(O)C4O)cc3CC2C(=O)O)=C1 (stereo not given) | inactive |
| CCOc1ccc(CCNC(=O)c2ccc(N3N=C(C)CC3=O)cc2)cc1OCC | inactive |
| Cc1c(C)n(Cc2ccc(-c3ccccc3C(=O)O)cc2)c2ccc(C(=O)N[C@@H](C)c3ccc([N+](=O)[O-])cc3)cc12 | inactive |
